# Screening data (PubChem)
# An excerpt weighted towards active compounds, which were near 27% of everything screened.
# Pyk2 oligo antag: blocks oligomerization of human Pyk2 in cells; Q14289; Q293 cells, Pyk2 FERM NanoBiT luminescence; hits give low values; z-score (the deposit names both 25 µM and 10 µM); 99,000 tested, 0.83% active; AID 1347419;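 active = Z-score of -3 or lower, scaled per plate to the spread of control and sample wells; inactive = z-score above -3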;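 also: negative z-score means lost luminescence so less FERM oligomerization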
# CYP2C19 act: cytochrome P450 2C19 (human) activation; P33261; recombinant CYP2C19, luciferin-H EGE luminescence; hits give high values; 0 = fully inhibited enzyme, 1 = untreated enzyme; activation factor at 5 µM; 96,000 tested, under 10 active; AID 1025;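 active = activation factor of at least 2 at 5 µM in the primary screen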;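 also: 0 = wells with 2.5 mM tranylcypromine and 1 = vehicle-only wells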
# CYP2C9 activ: activators of human CYP2C9; P11712; recombinant CYP2C9, luciferin-H conversion, luminescence; hits give high values; factor 1 = untreated enzyme, 0 = blocked; activation factor at 5 µM; 96,000 tested, 1.4% active;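 active = activation factor of 2 or more for CYP2C9 at a 5 µM dose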;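 also: 0 = sulfaphenazole-blocked wells and 1 = vehicle-only wells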
# Target sequence (P11712 whole entry, looked up): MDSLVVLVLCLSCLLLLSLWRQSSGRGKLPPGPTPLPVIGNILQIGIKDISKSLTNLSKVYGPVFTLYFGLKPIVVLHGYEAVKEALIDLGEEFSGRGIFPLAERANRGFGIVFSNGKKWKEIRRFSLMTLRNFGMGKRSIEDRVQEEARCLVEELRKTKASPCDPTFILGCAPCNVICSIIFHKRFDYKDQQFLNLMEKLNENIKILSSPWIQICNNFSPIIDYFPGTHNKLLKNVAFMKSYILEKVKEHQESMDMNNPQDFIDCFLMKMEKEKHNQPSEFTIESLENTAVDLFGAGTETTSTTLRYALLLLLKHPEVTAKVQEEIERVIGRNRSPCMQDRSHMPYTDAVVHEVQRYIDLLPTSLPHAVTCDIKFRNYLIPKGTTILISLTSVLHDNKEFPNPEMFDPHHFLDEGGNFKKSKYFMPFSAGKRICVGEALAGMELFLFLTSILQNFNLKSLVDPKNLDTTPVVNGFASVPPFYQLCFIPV
# Cav32 inh: inhibitors of human Cav3.2 T-type calcium channel; O95180; Cav3.2-expressing cells, Fluo-4 calcium fluorescence FDSS; hits give low values; B-score at 10 µM; 100,000 tested, 4% active; AID 449739;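 active = single-dose well whose peak fluorescence ratio is a statistical outlier from its plate by either plate-standardised score or position-corrected B-score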
# CYP2C9 inhib: inhibitors of human CYP2C9; CYP2C9 Supersomes, luciferin-H conversion, luminescence; inhibition, % at 5 µM; 96,000 tested, 20% active;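 active = blocking of liver enzyme CYP2C9 beyond about 50% at 5 µM, limit read from the data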
# CYP2C19 inh: blocks human cytochrome P450 2C19; P33261; CYP2C19 Supersomes, luciferin-H EGE luminescence, 30 min; inhibition, % at 5 µM; 96,000 tested, 21% active;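 active = CYP2C19 inhibition above a set limit at 5 µM in the primary screen, cut at about 50% in these data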;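 also: plate controls were negative control wells for no effect and 2.5 mM tranylcypromine positive control for full effect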
# Numbers without * were called inactive; x = no result given.
SMILES,Pyk2 oligo antag,CYP2C19 act,CYP2C9 activ,Cav32 inh,CYP2C9 inhib,CYP2C19 inh
O=C(c1ccco1)N1CCN(C(=O)c2cc3c(=O)oc4ccccc4c3s2)CC1,0.6,0.7,0.4,-0.16,61*,27
CCCn1nnnc1NCc1cccn1C,-0.15,0.9,1.1,0.15,-7,8
CC1(C)CCCN(C(=O)N2c3ccccc3Sc3ccccc32)C1,-0.52,0.8,0.9,-1.3,7,16
O=C(Nc1cccc(F)c1)N1CCN(C/C=C/c2ccccc2)CC1,0.27,0.8,0.8,-2.7,22,24
CCCCN1CC(O)=C(c2nc3ccccc3[nH]2)C1=N,-0.62,0.3,0.5,x,52*,71*
N#Cc1cnc2sc3ccccc3n2c1=N,0.1,0.8,0.1,-2.7,89*,19
CCOC(=O)NNC1CC(=O)N(c2ccc(OC)cc2)C1=O (stereo not drawn),0.56,1,0.9,1.5,6,-3
CCC(=O)OCc1c(C(F)(F)F)nn(C)c1Sc1ccc(F)cc1,-0.32,0.4,0.6,-7.5*,41,61*
CC(C)CCN1CC(O)=C(c2nc3ccccc3[nH]2)C1=N,0.32,0.3,0.4,-0.73,60*,68*
COc1cccc(CNCC(=O)N2C(C)CCCC2C)c1 (stereo not drawn),-0.01,0.5,0.9,0.26,12,49
CC(C)COc1ccc2[nH]c3c(c2c1)CCCC3=O,-0.95,0.9,1,0.47,-1,12
O=C(CCCCn1c(=O)c2ccccc2n(Cc2ccc(F)cc2Cl)c1=O)NCc1ccco1,0.18,0.1,0.2,x,84*,88*
NC(=O)C1CCN(C(=O)OCc2ccccc2)CC1,0.07,0.6,1,-0.12,1,38
Clc1ccc(C(c2nnnn2C2CCCC2)N2CCN(c3nc4ccccc4s3)CC2)cc1 (stereo not drawn),-3.3*,x,x,-8.1*,x,x
C[C@H](N)c1nnc(SCc2ccc(Cl)cc2Cl)o1,-0.33,0,0.2,0.21,82*,100*
CC(C)(C)OC(=O)N1CCC2(CC1)Oc1ccc(F)cc1C(=O)C21CC(c2ccc(Cl)cc2)=NO1 (stereo not drawn),x,x,x,-0.33,x,x
O=C(Nc1ccccc1)N1CCC(n2c(=O)[nH]c3ccccc32)CC1,x,0.7,0.3,0.87,72*,28
Cc1ccc(Cn2c3ccccc3c3cn[nH]c(=O)c32)cc1,x,1,0.8,0.39,18,-1
Cc1cccc(C)c1NC(=O)c1cc(S(=O)(=O)N2CCOCC2)ccc1F,-0.06,x,x,-0.015,x,x
COC(=O)n1ccc(C(=O)Nc2ccccc2F)n1,1.1,1,0.9,0.58,7,4
COc1cccc(S(=O)(=O)NCc2ccc3c(c2)OCO3)c1,-0.59,0,0.1,0.28,91*,100*
COCCSc1nnc(NC(=O)CSCc2ccccc2)s1,0.51,0.7,0.4,0.34,59*,28
COC(=O)CP(=O)(c1ccccc1)c1ccccc1,1.1,1.2,1.2,0.47,-21,-25
Cn1c(=O)c2c(nc(SCCOc3ccc4ccc(=O)oc4c3)n2C)n(C)c1=O,x,1,1,x,2,1
Cc1cccc(N2C(=O)CCC2=O)n1,-0.36,x,x,x,x,x
Cc1noc(C)c1CSCC(=O)OCc1nc2ccccc2c(=O)n1CC#N,0.13,0.5,0.3,0.35,65*,48
CCOC(=O)c1c(C)[nH]c(C(=O)CSc2nnc(-c3ccncc3)n2CC)c1C,1.1,0.1,0.2,-1.1,84*,94*
COc1cc(OC)nc(NC(=O)CSc2nc3ccccc3o2)n1,0.64,0.1,1.2,0.8,-19,86*
O=C(Nc1ccccc1F)c1ccc(COc2ccc(Cl)cc2Cl)o1,0.4,x,x,-0.5,x,x
COc1cc(C)ccc1OCCOc1ccccc1Cl,-1.3,0.3,0.7,-0.95,28,70*
